Potency and affinity values are given separately. Values without a mark were called inactive.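 How the source made its calls: active means absorbance falls by 30% or more versus neutral controls, with a potency fitted within twice the top valid dose; inconclusive means no clear call, values can overlap the other calls; inactive means change opposite to expected direction, plus the rest.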
The molecules below were run against Protein disulfide-isomerase (Homo sapiens) (UniProt P07237) (assay: inhibition of PDI-driven insulin aggregation – biochemical, turbidity, absorbance, cherry-picked samples, dose response (AID 602350;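 further: 0% = neutral controls and -100% = rutin hydrate positive control wells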)). Conditions: recombinant PDI insulin aggregation, absorbance 650 nm, 90 min; series mostly up to 19.5 µM; activity change, negative = inhibition: at the top concentration.
Protein disulfide-isomerase (Homo sapiens), sequence (P07237 whole entry, looked up): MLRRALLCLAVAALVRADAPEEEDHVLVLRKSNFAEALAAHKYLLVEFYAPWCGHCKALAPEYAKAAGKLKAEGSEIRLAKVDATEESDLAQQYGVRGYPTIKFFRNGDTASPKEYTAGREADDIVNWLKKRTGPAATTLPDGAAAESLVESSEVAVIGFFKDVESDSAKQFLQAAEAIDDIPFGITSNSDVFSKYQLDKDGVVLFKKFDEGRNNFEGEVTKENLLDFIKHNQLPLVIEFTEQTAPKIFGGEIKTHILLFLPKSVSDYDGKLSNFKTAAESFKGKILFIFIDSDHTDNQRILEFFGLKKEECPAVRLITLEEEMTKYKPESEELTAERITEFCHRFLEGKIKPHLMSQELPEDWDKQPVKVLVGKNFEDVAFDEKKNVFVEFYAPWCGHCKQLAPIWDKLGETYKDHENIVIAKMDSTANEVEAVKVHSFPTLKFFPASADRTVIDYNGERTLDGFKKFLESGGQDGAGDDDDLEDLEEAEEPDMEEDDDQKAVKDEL

Compound	activity change, negative = inhibition [%]
CC(Cc1ccc(O)cc1)NCC(O)c1ccc(O)c(O)c1 (stereo unspecified)	-11.8
CCOC(C(=O)OCCCN(CC)CC)(c1ccccc1)c1ccccc1	8.02
C[C@H]1CCCC(=O)CCCCCc2cc(O)cc(O)c2C(=O)O1	8.5
CN1CCN(CCOC2c3ccccc3CSc3ccc(Cl)cc32)CC1 (stereo unspecified)	-3.03
CCOC(=O)C1(CCOc2ccccc2)CCN(Cc2cccc(O)c2)CC1	-12.9
NC(=O)CSc1nnc([C@@H](N)Cc2c[nH]c3ccccc23)o1	-3.03

Source: PubChem BioAssay AID602350 (Broad Institute, 2012)
